The record followed here is PubChem BioAssay.

A short description of test [1]: antimalarial activity against Dd2 strain (AID 2302;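 active means growth inhibition above 50% at the single 2 µM test dose, taken to imply half-maximal potency below 2 µM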;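 further: 0% = DMSO untreated growth and 100% = chloroquine plus artemisinin killed control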). The conditions noted are these: P. falciparum Dd2 in RBCs, LDH growth readout, 72 h; at 2 µM; hits give high values.
A short description of test [2]: HepG2 cytotoxicity, primary screen, cytotoxicity control for P. falciparum antimalarial project, cell-based, ATP luminescence (AID 2303;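 active means inhibition above 50%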;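 further: 0% = DMSO wells and 100% = digitonin-killed cells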). The settings on record: HepG2 viability, 24-48 h, at 10 µM, hits give high values.
In test [3] the target is L-lactate dehydrogenase (Plasmodium falciparum (isolate CDC / Honduras)) (UniProt Q27743). The test can be described thus: PfLDH activity inhibition – cell lysate, 3D7 strain, counter-screen for P. falciparum growth inhibition project (AID 2304).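 Further: 0% = vehicle and 100% = reference inhibitor.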 The settings on record: P. falciparum 3D7 crude extract, LDH APAD/NBT absorbance; at 2 µM; hits give high values. On the technique in general: The purpose of a counterscreen is to sort out artefacts and off-target activity.
L-lactate dehydrogenase (Plasmodium falciparum (isolate CDC / Honduras)), sequence (Q27743 whole entry, looked up): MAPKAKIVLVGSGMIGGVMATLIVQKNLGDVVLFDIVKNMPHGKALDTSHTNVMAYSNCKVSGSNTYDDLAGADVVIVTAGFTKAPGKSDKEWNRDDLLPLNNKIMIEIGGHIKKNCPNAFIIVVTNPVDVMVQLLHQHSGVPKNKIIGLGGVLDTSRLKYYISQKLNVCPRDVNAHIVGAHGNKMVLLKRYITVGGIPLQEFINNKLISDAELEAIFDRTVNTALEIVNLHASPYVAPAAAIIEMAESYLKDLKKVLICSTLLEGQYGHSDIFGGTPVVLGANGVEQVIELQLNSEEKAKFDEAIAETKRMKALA

The nature of test [4]: inhibition of 3D7 malaria parasite growth – strain 3D7 (AID 2306).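 Further: 0% = DMSO wells and 100% = chloroquine plus artemisinin control wells.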 The conditions noted are these: P. falciparum 3D7 erythrocytic growth, LDH absorbance, 72 h; at 2 µM; hits give high values.
The target in test [5] is Calcium-dependent protein kinase 1 (Plasmodium falciparum (isolate 3D7)) (UniProt P62344). The test can be described thus: PfCDPK1 kinase inhibitors, biochemical, TCAMS library (AID 1159585; cut-off not given, nearly all actives have IC50 up to about 0.98 µM;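 further: inhibitors leave more ATP so luminescence rises with inhibition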). The settings on record: recombinant PfCDPK1, Kinase-Glo ATP depletion luminescence. In general terms: Kinase-Glo reads ATP consumption through a luciferase reaction.
Calcium-dependent protein kinase 1 (Plasmodium falciparum (isolate 3D7)), sequence (P62344 whole entry, looked up): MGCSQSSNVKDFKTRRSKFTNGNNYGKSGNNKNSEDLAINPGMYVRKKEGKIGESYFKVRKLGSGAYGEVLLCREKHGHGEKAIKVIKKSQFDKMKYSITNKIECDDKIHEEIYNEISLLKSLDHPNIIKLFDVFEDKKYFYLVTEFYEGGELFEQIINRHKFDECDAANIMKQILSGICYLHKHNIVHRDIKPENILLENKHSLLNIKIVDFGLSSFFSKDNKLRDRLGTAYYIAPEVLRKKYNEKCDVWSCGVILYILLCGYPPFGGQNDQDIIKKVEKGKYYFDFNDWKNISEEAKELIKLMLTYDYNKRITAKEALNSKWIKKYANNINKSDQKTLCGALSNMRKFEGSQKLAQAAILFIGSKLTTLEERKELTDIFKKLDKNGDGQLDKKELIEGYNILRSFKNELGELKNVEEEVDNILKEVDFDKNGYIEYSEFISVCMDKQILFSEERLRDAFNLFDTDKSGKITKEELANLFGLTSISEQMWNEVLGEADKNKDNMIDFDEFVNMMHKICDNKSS
Test [6] concerns the target Plasmodium falciparum protein kinase 6 (PK6, PF3D7_1337100) (UniProt Q8IDW1). The test can be described thus: PfPK6 kinase inhibitors, biochemical, TCAMS library (AID 1159586). The conditions noted are these: recombinant PfPK6, Kinase-Glo ATP depletion luminescence.
The target of test [7] is Protein kinase 7 (PK7), Plasmodium falciparum 3D7 (PF3D7_0213400) (UniProt Q7YTF7). The test can be described thus: inhibition of Plasmodium PK7 catalytic activity – biochemical, TCAMS antimalarial set, Kinase-Glo luminescence (AID 1159587). The conditions noted are these: recombinant PfPK7, Kinase-Glo ATP depletion luminescence.
Protein kinase 7 (PK7), Plasmodium falciparum 3D7 (PF3D7_0213400), sequence (Q7YTF7 1-343): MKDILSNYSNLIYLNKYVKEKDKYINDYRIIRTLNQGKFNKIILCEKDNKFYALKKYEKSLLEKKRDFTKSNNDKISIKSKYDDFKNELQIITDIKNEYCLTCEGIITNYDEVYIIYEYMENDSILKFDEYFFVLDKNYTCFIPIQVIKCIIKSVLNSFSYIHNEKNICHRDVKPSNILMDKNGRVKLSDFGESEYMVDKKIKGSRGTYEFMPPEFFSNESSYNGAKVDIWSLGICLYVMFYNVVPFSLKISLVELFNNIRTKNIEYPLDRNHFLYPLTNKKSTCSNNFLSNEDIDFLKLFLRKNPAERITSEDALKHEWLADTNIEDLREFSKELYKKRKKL
The target in test [8] is Calcium-dependent protein kinase 4 (Plasmodium falciparum (isolate 3D7)) (UniProt Q8IBS5). The test can be described thus: PfCDPK4 kinase inhibitors, biochemical, TCAMS library (AID 1159588; cut-off not given, nearly all actives have IC50 up to about 0.91 µM). The settings on record: recombinant PfCDPK4, Kinase-Glo ATP depletion luminescence.
Calcium-dependent protein kinase 4 (Plasmodium falciparum (isolate 3D7)), sequence (Q8IBS5 whole entry, looked up): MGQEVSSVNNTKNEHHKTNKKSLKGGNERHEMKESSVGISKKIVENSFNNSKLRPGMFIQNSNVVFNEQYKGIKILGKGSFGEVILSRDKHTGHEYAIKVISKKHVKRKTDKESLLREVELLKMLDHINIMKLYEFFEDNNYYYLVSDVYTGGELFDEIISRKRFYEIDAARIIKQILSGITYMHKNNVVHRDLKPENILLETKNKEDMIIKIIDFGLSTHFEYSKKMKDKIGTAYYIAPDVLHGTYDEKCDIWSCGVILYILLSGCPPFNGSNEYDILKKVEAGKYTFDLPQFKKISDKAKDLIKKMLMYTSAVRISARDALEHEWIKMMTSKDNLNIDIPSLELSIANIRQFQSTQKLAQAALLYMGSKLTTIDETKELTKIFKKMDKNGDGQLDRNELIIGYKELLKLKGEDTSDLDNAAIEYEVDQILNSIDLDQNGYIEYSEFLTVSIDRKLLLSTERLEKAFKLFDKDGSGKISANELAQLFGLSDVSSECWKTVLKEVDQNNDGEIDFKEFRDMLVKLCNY

Each structure is given as a SMILES string. A number with no mark means an inactive call. For some assays here: Entries with a potency or affinity are not part of this list. Calls of active or inactive are those of the source. Unless noted, how the calls were made is not given here.

Plasmodium falciparum protein kinase 6 (PK6, PF3D7_1337100), sequence (Q8IDW1 1-305): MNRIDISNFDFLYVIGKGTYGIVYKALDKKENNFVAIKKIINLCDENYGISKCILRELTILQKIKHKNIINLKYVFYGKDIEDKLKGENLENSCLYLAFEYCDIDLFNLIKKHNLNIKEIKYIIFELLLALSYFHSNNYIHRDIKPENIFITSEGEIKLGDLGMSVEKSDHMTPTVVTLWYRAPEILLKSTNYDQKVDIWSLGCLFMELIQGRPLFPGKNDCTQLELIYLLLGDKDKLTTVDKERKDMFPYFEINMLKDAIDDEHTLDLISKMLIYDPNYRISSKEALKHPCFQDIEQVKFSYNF

Regarding `Cc1cc(NC(=O)c2ccc(-c3ccccc3)cc2)no1`, the growth inhibition was 57% (active) in test [1] and 83% (active) in test [4]. Moreover, the inhibition is 5% in test [2] and 0% in test [3]. Also, the outcome in test [5], in test [6], in test [7] and in test [8] was inactive.
In the case of `COc1ccc(CCN(C)CCOc2ccc(NC(=O)c3cccc4cc5ccccc5nc34)cc2)cc1OC`, the growth inhibition is 99% (active) in test [1] and 100% (active) in test [4]. The values for the inhibition in test [2] and in test [3] were 37% and -5%, respectively. In addition, the outcome in test [5], in test [6], in test [7] and in test [8] was inactive.
Consider `CN(C)CCOc1cc(NC(=O)Nc2ccc(Cl)cc2C(F)(F)F)ccc1I`, for which the growth inhibition is 16% in test [1] and 96% (active) in test [4]. The inhibition in test [2] was -2%; in test [3], 5%. The result in test [5], in test [6], in test [7] and in test [8] was inactive.
As for `NC(=O)c1cc2nc(NC3CCC3)nc(Nc3cccc4[nH]ncc34)c2[nH]1`, the growth inhibition in test [1] was 62% (active); in test [4], 100% (active). Also, the inhibition was 9% in test [2] and 4% in test [3]. The result in test [5], in test [6], in test [7] and in test [8] was inactive.
With `O=C(NCc1ccc(Cl)cc1)c1ccc(CN2CCCN(CC3CCCCC3)CC2)cc1`, the growth inhibition in test [1] is 5%; in test [4], 84% (active). In addition, the inhibition is 18% in test [2] and -3% in test [3]. The outcome in test [5], in test [6], in test [7] and in test [8] was inactive.
`Cc1cc(C)c(-c2n[nH]c3c2C(c2cccc(Cl)c2)N(Cc2ccco2)C3=O)c(O)c1` (configuration not stated): the growth inhibition in test [1] was 89% (active); in test [4], 96% (active). In addition, the inhibition in test [2] was -3%; in test [3] it was -1%. The outcome in test [5], in test [6], in test [7] and in test [8] was inactive.
In the case of `CCOc1ccc(C(=O)Nc2cc(Cl)ccc2O)cc1Cl`, the growth inhibition is 84% (active) in test [1] and 83% (active) in test [4]. Also, the inhibition was 11% in test [2] and 0% in test [3]. In addition, the outcome in test [5], in test [6], in test [7] and in test [8] was inactive.
Regarding `COc1ccccc1CN1CCC(NC(=O)c2ccc(-c3ccc(N(C)C)cc3)s2)CC1`, the growth inhibition is 38% in test [1] and 90% (active) in test [4]. For the same compound, the inhibition in test [2] is 29%; in test [3] it was -2%. Moreover, the result in test [5], in test [6], in test [7] and in test [8] was inactive.
Regarding `O=C(Nc1ccc(S(=O)(=O)NCCCN2CCOCC2)cc1)c1cc(-c2ccccc2)n[nH]1`, the growth inhibition in test [1] is 29%; in test [4] it was 82% (active). The results for the inhibition in test [2] and in test [3] were 16% and 1%, respectively. In addition, the result in test [5], in test [6], in test [7] and in test [8] was inactive.
Consider `Cc1cc(Cl)ccc1N(Cc1ccccc1)c1ccnc(Cl)n1`, for which the growth inhibition in test [1] was 98% (active); in test [4] it was 97% (active). Besides, the values for the inhibition in test [2] and in test [3] were 16% and 2%, respectively. Moreover, the outcome in test [5], in test [6], in test [7] and in test [8] was inactive.
As for `O=C(NCCN1CCCc2ccccc21)C1CCN(c2nc(-c3ccc(Cl)cc3)no2)CC1`, the growth inhibition in test [1] was 62% (active); in test [4] it was 86% (active). For the same compound, the inhibition was 11% in test [2] and -1% in test [3]. Besides, the result in test [5], in test [6], in test [7] and in test [8] was inactive.
On to `Cc1cc(N(C)C)nc(Nc2ccc(NC(=O)CCc3ccccc3)cc2)n1`, for which the values for the growth inhibition in test [1] and in test [4] were 84% (active) and 100% (active), respectively. The inhibition in test [2] was 20%; in test [3] it was 1%. In addition, the outcome in test [5], in test [6], in test [7] and in test [8] was inactive.
For `Cc1ccccc1C1CCN(C2CCC(NC(=O)/C=C/c3ccc(C(F)(F)F)cc3)CC2)CC1` (configuration not stated), the growth inhibition in test [1] is 19%; in test [4] it was 95% (active). Besides, the figures for the inhibition in test [2] and in test [3] were 64% (active) and -3%, respectively. Also, the outcome in test [5], in test [6], in test [7] and in test [8] was inactive.
As for `CC1(C)N=C(N)N=C(N)N1OCCCc1c(Cl)cccc1Cl`, the figures for the growth inhibition in test [1] and in test [4] were 97% (active) and 95% (active), respectively. The inhibition in test [2] was 71% (active); in test [3], 3%. Also, the outcome in test [5], in test [6], in test [7] and in test [8] was inactive.
Take `O=c1cc(NCCCNCc2cc(Cl)c(Cl)cc2Cl)[nH]c2ccccc12`: the growth inhibition in test [1] is 20%; in test [4] it was 93% (active). Also, the inhibition in test [2] is 7%; in test [3], -1%. The result in test [5], in test [6], in test [7] and in test [8] was inactive.
Regarding `Cn1cc(C2CCN(CCCCNC(=O)c3ccc(-c4ccc(C(F)(F)F)cc4)c(CO)c3)CC2)c2ccccc21`, the growth inhibition in test [1] is 16%; in test [4], 88% (active). For the same compound, the inhibition is 67% (active) in test [2] and -1% in test [3]. In addition, the result in test [5], in test [6], in test [7] and in test [8] was inactive.
As to `Cc1cccc(-c2nc3[nH]c(=O)cc(NC(=O)C(C)C)n3n2)c1`, the growth inhibition was 93% (active) in test [1] and 96% (active) in test [4]. The results for the inhibition in test [2] and in test [3] were -12% and 0%, respectively. Besides, the outcome in test [5], in test [6], in test [7] and in test [8] was inactive.
In the case of `Cc1ccc(C)c(S(=O)(=O)Nc2ccc(Br)cc2C(=O)Nc2cccc(C(F)(F)F)c2)c1`, the results for the growth inhibition in test [1] and in test [4] were 98% (active) and 81% (active), respectively. Moreover, the inhibition was 56% (active) in test [2] and -7% in test [3]. Further, the outcome in test [5], in test [6], in test [7] and in test [8] was inactive.
Consider `O=C(NCC1CN(Cc2ccc(N3CCCC3)o2)CCCO1)c1ccc2c(c1)OCO2` (configuration not stated), for which the growth inhibition in test [1] was 70% (active); in test [4], 83% (active). The inhibition is -3% in test [2] and -1% in test [3]. Further, the result in test [5], in test [6], in test [7] and in test [8] was inactive.

The inhibition is the relative decrease from the control value, in per cent.
